DAX1 inh-1 = DAX1 (NR0B1) inhibitors on StAR promoter, primary screen, cell-based, luminescence, SF-1 (NR5A1), full-length DAX-1; HEK293T StAR-luciferase reporter, SF-1/DAX-1 repression relief; inhibition, % at 6.8 µM; AID 652010, 2013; 370,000 compounds, 1.1% hits;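 active means inhibition above the mean over all tested compounds plus 3 SD, cut at about 3.6% in these data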;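 further: 0% = DAX-1 cells with DMSO and 100% = cells lacking DAX-1 with DMSO; higher inhibition means more luminescence from relief of DAX-1 repression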
SMARCA2 act = SMARCA2 (BRM) function activators, primary screen, cell-based, luminescence, high throughput | AID 652017, 2013 | MG213 cells, MMTV-luciferase reporter, dexamethasone, overnight | activation, % at 9.1 µM | 370,000 compounds, 1% hits; in the data active means activation above about 7.8%;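 further: 0% = vehicle wells and 100% = reference activator wells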
DAX1 inh-2 = DAX1 (NR0B1) inhibitors, primary screen, cell-based, HEK293, Gal4-DAX1, luciferase luminescence; inhibition, % at 6.75 µM; AID 504766, 2011; 340,000 compounds, 0.99% hits; Nuclear receptor subfamily 0 group B member 1 (Homo sapiens), P51843; HEK293 Gal4-DAX1 luciferase reporter;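 active means inhibition above the mean over all tested compounds plus 3 SD, cut at about 4.2% in these data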;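 further: 0% = DAX1-transfected cells with DMSO and 100% = empty-vector control cells with DMSO; inhibition shows as a rise in luminescence from relieved DAX1 repression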
Target sequence (P51843 207-470 limits assumed): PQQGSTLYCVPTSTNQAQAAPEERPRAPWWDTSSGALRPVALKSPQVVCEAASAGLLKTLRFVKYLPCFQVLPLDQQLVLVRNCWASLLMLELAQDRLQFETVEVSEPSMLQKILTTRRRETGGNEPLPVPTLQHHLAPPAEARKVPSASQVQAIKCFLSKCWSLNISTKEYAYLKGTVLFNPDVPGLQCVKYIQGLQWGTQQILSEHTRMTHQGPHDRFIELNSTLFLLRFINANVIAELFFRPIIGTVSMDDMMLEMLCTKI
hgDAF12 agonist = H. glycines DAF-12 receptor agonists, primary screen, cell-based, luminescence, HEK293, GAL4 fusion, UAS-luciferase | Nuclear hormone receptor DAF-12 (Heterodera glycines), GAL4 fusion | HEK293 GAL4-hgDAF12 UAS-luciferase reporter, agonist luminescence; normalized to butyrate control | activation, % at 6.8 µM | 370,000 compounds, 1.8% hits;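 active means activation above a cutoff set at the mean of all screened compounds plus 3 SD, cut at about 10% in these data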;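 further: 0% = DMSO wells and 100% = sodium butyrate wells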
ssDAF-12 act = S. stercoralis DAF-12 nuclear receptor activators, primary screen, cell-based, luminescence, HEK293, GRIP1 co-expression, lit1-tk-luc | Nuclear hormone receptor DAF-12 (Strongyloides stercoralis) | HEK293 ssDAF-12/GRIP1 lit1-tk-luc reporter; % of 3 µM dafachronic acid response | activation, % at 6.8 µM | 370,000 compounds, 1% hits;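 active means activation above the mean over all tested compounds plus 3 SD, cut at about 0.9% in these data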;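 further: 0% = DMSO-only wells and 100% = 3 µM delta7-dafachronic acid wells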
hcDAF12 agonist = H. contortus DAF-12 nuclear receptor activators, primary screen, cell-based, luminescence, HEK293, lit1-tk-luc reporter | 370,000 compounds, 1.4% hits | HEK293 hcDAF-12 lit1-tk-luc reporter; 0% DMSO, 100% Δ7-dafachronic acid | AID 652067, 2013 | activation, % at 6.8 µM;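 active means activation above the mean of all tested compounds plus 3 SD, cut at about 5.5% in these data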;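 further: 100% = response to 3 µM Δ7-dafachronic acid high control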
Active calls of the source: *; . = not tested or not shown. Only some compounds are listed: those with a hit (about 4.8% of all), similar ones and a draw of the others.

SMILES | DAX1 inh-1 | SMARCA2 act | DAX1 inh-2 | hgDAF12 agonist | ssDAF-12 act | hcDAF12 agonist
COc1ccc(NC(=O)CSc2nnc(CNC(=O)COc3ccc(Cl)cc3)o2)cc1 | 0.5 | -1.1 | 0.1 | 13.1* | -1.5 | 1.5
O=C(Oc1cc2oc(=O)c3c(c2cc1Cl)CCCC3)c1ccco1 | -0.2 | -0.4 | 4.7* | 3.1 | -1.2 | -0.1
O=C(Nc1ccc2[nH]ncc2c1)c1ccccc1Br | 1.7 | 2.5 | 1.0 | 12.4* | -0.6 | 4.2
COCC1CCCN(C(=O)c2cc(COc3ccc(C(C)=O)cc3)on2)C1 (centres undefined) | 4.2* | 3.1 | 1.1 | 10.3 | -0.6 | 5.7*
Cn1cnc(S(=O)(=O)NCc2cccs2)c1 | -0.2 | 0.1 | 2.7 | 0.8 | 1.6* | -0.1
Cc1ccc2c(c1)NC(=O)C(CC(=O)NCCCN1CCCCC1)O2 (centres undefined) | -0.4 | -0.5 | 4.5* | 6.5 | -1.0 | -1.4
CN(C)C(=O)c1ccc2c3c(cccc13)CC2 | 0.0 | -0.5 | -1.4 | 1.6 | -1.6 | -1.0
CCOc1cc(S(=O)(=O)NCC2OCCc3ccccc32)c(OCC)cc1-n1cnnn1 (centres undefined) | -0.4 | 1.6 | 4.6* | -0.2 | -1.4 | -0.4
CCOc1ccc(NC(=O)/C=C/c2ccccc2)c([N+](=O)[O-])c1 | -0.2 | 7.2 | 0.0 | 5.9 | -0.2 | 2.1
CCc1nn(CC(=O)NCCCN(CC)CC)c(=O)c2cc3sc(C)cc3n12 | 0.0 | -1.0 | 1.0 | 3.5 | -1.5 | 0.3
O=C(Cc1ccccc1)N1CCc2ccccc21 | -0.6 | 4.0 | -0.4 | 0.8 | -1.8 | 0.0
COc1cccc(C(=O)NCc2ccc3c(c2)OCO3)c1OC | 0.4 | -2.3 | 0.1 | -2.1 | -0.8 | -1.9
CCOC(=O)c1ccc(S(=O)(=O)N2CCN(CC(=O)NC(=O)NC(C)(C)C)CC2)cc1 | -0.5 | 0.9 | -1.3 | 2.3 | -1.6 | -0.6
Cc1ccc2c(c1)NC(=O)C(CC(=O)NCCN(C)C)O2 (centres undefined) | -0.1 | -3.9 | 3.8 | -2.6 | -1.7 | 2.8
CCn1c(/C=C/c2cc[n+](C)cc2)nc2ccccc21 | -0.2 | -1.1 | 4.2* | 1.9 | -1.2 | 2.3
COC(=O)c1ccc(N2CCN(C)CC2)c(NC(=O)COc2ccc(C)cc2)c1 | 1.0 | -1.9 | 0.1 | -1.7 | -0.9 | -1.3
O=C(CSc1nc2ccccc2[nH]1)N/N=C/c1ccncc1 | 0.0 | -1.3 | . | -0.4 | -1.4 | 1.4
Cc1cccc(OC(=O)c2cccnc2)c1C | -0.1 | -0.3 | 4.0 | 2.2 | -1.1 | -1.2
Cc1nc2ccccc2cc1C(=O)N/N=C/c1cccc([N+](=O)[O-])c1 | -0.6 | -5.5 | -1.7 | -0.6 | -1.2 | -1.4
Cc1noc(C)c1S(=O)(=O)N1CCCc2nc(-c3ccc(F)cc3)ccc21 | -2.8 | -3.4 | . | -3.8 | -1.6 | -3.3
O=C(Nc1nc2ccsc2c(=O)s1)c1ccc(F)cc1Cl | 0.9 | 7.2 | 7.8* | 5.5 | -1.7 | -0.6
O=C(O)C(=O)Cc1c[nH]c2ccccc12 | -0.9 | 0.0 | 2.0 | 3.2 | 1.2* | 1.2
COc1ccc(C2=NN(C(C#N)c3ccc(OC)cc3)C(c3ccccc3)C2)cc1 (centres undefined) | 2.7 | 2.9 | 5.4* | 13.2* | -0.6 | 6.4*
